# Data from PubChem BioAssay AID652283 (National Center for Advancing Translational Sciences (NCATS), 2013).
# Inconclusive results are not listed. Activity calls are given as the source filed them. Calls come from the whole dose curve; as a rule, active = well fitted inhibition curve with a large enough effect; inconclusive = small, poorly fitted or top-dose-only effect; inactive = no such curve, though single readings can be large or run the other way.
# Experiment: qHTS Assay for Lipid Storage Modulators: COS7 Assay against Probe and Analogs
# Conditions: COS7 lipid droplet area, BODIPY imaging, 18 h; cells loaded with 400 µM oleic acid
# Description: Storing lipids as a reservoir for energy or the anabolism of elementary metabolites is a common feature of probably all cells and is conserved from bacteria to humans. The universal cellular lipid storage organelle is the so-called lipid storage droplet (LD). Although ubiquitous, LDs share a simple structure composed of a hydrophobic core that harbors the storage lipids, which is shielded by a droplet-specific phospholipid monolayer to which proteins are attached. The current model of LD biogenesis involves an incorporation of the lipid core into the membrane leaflets of the endoplasmic reticulum (ER) followed by a subsequent budding-like maturation of a LD, which ultimately pinches off. Once released, LD volume can increase by localized lipogenesis or fusion of existing droplets. Storage lipids are re-mobilized enzymatically by lipase activity. Lipase regulation in the adipocyte is heavily studied and involves multiple components including catecholamine signaling, the LD-associated proteins Perilipin and comparative gene identification-58 (CGI-58) and at least two lipases named hormone sensitive lipase (HSL) and adipocyte triglyceride lipase (ATGL). LD regulation outside of the adipocyte is poorly understood and only few components are known. However, there is an urgent need to learn more about ectopic fat depots as mislocalized storage of lipids, for example in the liver or muscle, is an eminent health problem associated with insulin resistance or the metabolic syndrome. We developed a laser-scanning cytometer assay to enable 1,536-well screening and combined the results of the small molecules screen with an RNAi database based on lipid storage. In this assay we tested analogs of the probe against a mammalian cell line (COS7), to see if these small molecules could disrupt lipid storage. NIH Molecular Libraries Probe Production Centers Network [MLPCN] NIH Chemical Genomics Center [NCGC] MLPCN Grant: MH085686 Assay Submitter (PI): Mathias Beller, Max-Planck-Institut fur Biophysikalische Chemie
# COS7 cells were obtained from ATCC (CRL-1651), 5500 cells/well were dispensed into Corning 96 well imaging plate (catalog # 3340), and cultured in 100 uL of 1:1 DMEM medium (PAA) contain 10% fetal bovine serum (FBS) for 24 hours at 37 degrees C, 95% humidity, and 5% CO2. The medium was exchanged for compound treatment. Compound treatment occurred in 150 microL serum reduced medium (5% FBS) and 0.2% DMSO in presence of 400 microM oleic acid for 17-18 h. Cells were then fixed (3.7 % formaldehyde in PBS, 5 min), permeabilized (0.1% Triton X100, 5 min) and washed three times with PBS. Lipid droplets (1:2000 BODIPY 493/503) and nuclei (1:1000 Hoechst 33342) were stained for 1h. Imaging was performed in a Zeiss Axiovert automatic microscope. Number of lipid droplet accumulated in […] cells were analyzed using visual examination of the microscopic images and additional quantification by image segmentation using Cell Profiler.
SMILES,Potency,max response
CCOc1ccc(CCNC(=O)c2cc3sccc3n2CC=C(C)C)cc1OCC,2.35 µM (active),–
CCOC(=O)C1CCN(C(=O)C2(NC(=O)Nc3ccc(F)cc3F)CCCCC2)CC1,16.6 µM (active),–
CCOc1ccc(CCNC(=O)c2cc3sccc3n2Cc2ccccn2)cc1OCC,1.48 µM (active),–
CCOc1ccc(CCNC(=O)c2cc3sccc3n2Cc2ccncc2)cc1OCC,2.96 µM (active),–
CCOc1ccc(CCNC(=O)c2cc3sccc3[nH]2)cc1OCC,–,-4.32% (inactive)
O=C(NC1CCCc2c1cnn2-c1ccc(F)cc1F)c1ccncc1 (stereo not given),–,1.34% (inactive)
CCOc1ccc(CCNC(=O)C2=C(C)OCCO2)cc1OCC,–,10.4% (inactive)
O=C(CCCCCCC(=O)Nc1ccccc1)NO,–,-18.2% (inactive)
CCOc1ccc(CCNC(=O)c2cc3ccccc3n2Cc2ccc(Cl)c(F)c2)cc1OCC,0.332 µM (active),–
CCOc1ccc(CCNC(=O)c2cc3sccc3n2Cc2ccc(Cl)c(F)c2)cc1OCC,0.296 µM (active),–
CC(C)Oc1ccc(CCNC(=O)c2cc3sccc3n2Cc2ccccc2)cc1OC(C)C,1.66 µM (active),–
CCOc1ccc(CCNC(=O)c2cccc(C(=O)c3ccccc3)c2)cc1OCC,14.8 µM (active),–
O=C(N[C@H]1CCCc2c1cnn2-c1ccc(F)cc1F)c1ccccn1,–,6.84% (inactive)
COc1ccc(-n2ncc3c2CCCC3NC(=O)c2ccccn2)cc1 (stereo not given),4.69 µM (active),–
Cc1ccc(NC(=O)c2ccc(CN3CCN(C)CC3)cc2)cc1Nc1nc(-c2cccnc2)cs1,–,-0.902% (inactive)
CCOC(=O)C1CCN(C(=O)C(C)(C)NC(=O)Nc2ccc(F)c(F)c2)CC1,–,-20.8% (inactive)
CCOc1ccc(CCNC(=O)c2cnon2)cc1OCC,–,8.92% (inactive)
COc1cccc(-n2ncc3c2CCCC3NC(=O)c2ccccn2)c1 (stereo not given),5.9 µM (active),–
CCOc1ccc(CCNC(=O)c2cc3sccc3n2CCN2CCOCC2)cc1OCC,2.96 µM (active),–
CCOc1ccc(CCNC(=O)c2cc3ccccc3n2Cc2cc(C)cc(C)n2)cc1OCC,1.48 µM (active),–

SMILES,Potency,max response
CN(C)Cc1ccc(-c2nc3cccc4c3n2CCNC4=O)cc1,–,3.13% (inactive)
CC(C)(C)OC(=O)N1CCCCC1C(=O)NC1CCCc2c1cnn2-c1ccc(F)cc1F (stereo not given),–,7.96% (inactive)
O=C(NC1CCCc2c1cnn2-c1ccc(F)cc1F)c1cccc(=O)[nH]1 (stereo not given),–,14.9% (inactive)
O=C(NC1CCCc2c1cnn2-c1ccc(F)cc1F)c1ccccc1 (stereo not given),14.8 µM (active),–
O=C(c1cc2sccc2n1Cc1ccccc1)N(CCc1ccc(O)c(O)c1)Cc1ccccc1,–,10.7% (inactive)
CCOc1ccc(CCNC(=O)c2ccc(C3(C(F)(F)F)N=N3)cc2)cc1OCC,7.43 µM (active),–
O=C(NC1CCCc2c1cnn2-c1ccc(F)cc1F)c1ccn[nH]1 (stereo not given),–,-5.9% (inactive)
O=C(NC1CCCc2c1cnn2-c1ccc(F)cc1F)c1cccs1 (stereo not given),–,-60.6% (inactive)
CN(C)CC(=O)NC1CCCc2c1cnn2-c1ccc(F)cc1F (stereo not given),–,19.8% (inactive)
O=C(NC1CCCc2c1cnn2-c1ccc(F)cc1F)c1cnccn1 (stereo not given),–,-14.9% (inactive)
CCOc1ccc(CCNC(=O)c2cc3c(s2)CCC3)cc1OCC,11.8 µM (active),–
O=C(NC1CCCc2c1cnn2-c1ccc(F)cc1F)c1ccc(C2(C(F)(F)F)N=N2)cc1 (stereo not given),–,3.15% (inactive)
CCOc1cc2c(cc1OCC)CN(C(=O)c1cc3sccc3n1Cc1ccccc1)CC2,3.32 µM (active),–
CC(C)(C)OC(=O)NCCOCCOCCOc1cccc(-n2ncc3c2CCCC3NC(=O)c2ccccn2)c1 (stereo not given),14.8 µM (active),–
CCOc1ccc(CCN(C)C(=O)c2cc3sccc3n2Cc2ccccc2)cc1OCC,11.8 µM (active),–
CCOC(=O)C1CCN(C(=O)C2(NC(=O)Nc3ccccc3Cl)CC2)CC1,–,-17.2% (inactive)
COc1cc(Nc2ncc(F)c(Nc3ccc4c(n3)NC(=O)C(C)(C)O4)n2)cc(OC)c1OC,–,-7.73% (inactive)
CCOc1ccc(CCNC(=O)c2csc(Br)n2)cc1OCC,–,-17.2% (inactive)
CCOC(=O)C1CCN(C(=O)C(C)(C)NC(=O)Nc2ccc(C#N)cc2)CC1,–,-15.2% (inactive)
O=C(Nc1cccc2c1cnn2-c1ccc(F)cc1)c1ccccn1,–,3.22% (inactive)
